An excerpt weighted towards active compounds, which were near 3.6% of everything screened.
Pf apPOL block – Pf-apPOL inhibitors, biochemical, fluorescence | Recombinant Pf-apPOL, molecular beacon fluorescence, 1.5 h | hit rate 0.25% among 210,000 | Plasmodium falciparum apicoplast DNA polymerase (apPOL) | inhibition, % at 10 µM | AID 1794808, 2022
mHTT-CaM PPI inh – mutant huntingtin-calmodulin interaction inhibitors – biochemical, AlphaScreen, primary screen. AlphaScreen His-mHTT/GST-CaM binding, luminescence. inhibition, % at 15 µM. hit rate 3.6% among 190,000;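 further: 0% = both proteins with DMSO and 100% = one protein alone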
Active calls of the source: *; i = inactive; . = no result given. No stated cut-off is given here; in the data, active means inhibition above about 50%; inactive means the rest.

SMILES | Pf apPOL block | mHTT-CaM PPI inh
O=C(Cc1ccccc1Cl)Nc1nnc(COc2ccccc2)o1 | -9 | 84*
Cc1cccc(NC(=O)N2CCC3(CC2)Nc2cc(F)ccc2-n2cccc23)c1 | 0 | 55*
Nc1c(C(=O)Nc2nccs2)sc2nc3c(cc12)CCCCC3 | 6 | 64*
COc1nn(C)cc1C(=O)Nc1nnc(-c2csc(C)n2)o1 | 0 | 58*
COc1ccc(C2Oc3c(ccc4cc(OC)c(OC)cc34)-c3cc(OC)c(OC)cc32)cc1 (stereo not drawn) | . | 11
Cc1c(C(C)(C)C)sc(=NS(=O)(=O)c2cccc([N+](=O)[O-])c2)n1C | -4 | 29
Cc1ccccc1-c1ncccc1C(=O)N1CCC(C(=O)NCc2ccc(F)cc2)CC1 | -7 | -6
Cc1sc2ccn(C)c(=O)c2c1C(=O)N1CCCCC1 | -3 | -7
Cc1ccccc1CNC(=O)c1cc2n(n1)CCCN(Cc1ccc(Cl)cc1)C2=O | -4 | 52*
COc1cccc(-n2nc(C(=O)Nc3cc(OC)ccc3OC)c3ccccc3c2=O)c1 | -3 | 9
Cc1c(Cl)cccc1-c1ccc(C(=O)Nc2ccccn2)o1 | -16 | -4
COc1cccc(NC(=O)C2CC(=O)N(CCc3c[nH]c4ccc(Cl)cc34)C2)c1 (stereo not drawn) | -2 | 19
COc1ccc(CNc2ccc(SC)cc2)cc1 | 6 | 43
O=C(NCc1ccccn1)c1sc2ccccc2c1Cl | 0 | -3
COc1ccc(C2SCCN2S(=O)(=O)c2ccc(F)cc2)cc1[N+](=O)[O-] (stereo not drawn) | 5 | 14
COc1ccc(C2CC(c3cc(Cl)ccc3O)=NC3(CCN(C(C)=O)CC3)N2)cc1 (stereo not drawn) | -4 | 100*
O=C(Cc1ccccc1)N1CCN(C(=O)C2CC2)CC1 | 6 | 5
CCOC(=O)Oc1cc2sc(=O)oc2cc1Br | -3 | 30
O=C1C[C@H]2C=CCc3cccc(c32)CN1Cc1ccc(Cl)cc1 | -2 | 30
CC(=O)NC(c1ccccc1)c1cc(Cl)c2cccnc2c1O (stereo not drawn) | 1 | 100*
CC1=NN(c2ccccc2)C(=O)/C1=C/c1ccc(N)cc1 | -5 | 57*
O=C(O)c1ccc2c(c1)C1C=CCC1C(c1cccc([N+](=O)[O-])c1)N2 (stereo not drawn) | -2 | 85*
CCOc1ccc(/C=c2\sc3n(c2=O)CN(c2cccc(C(C)=O)c2)CN=3)cc1 | -3 | 5
COc1cccc(NC(=O)CSc2nc3n[nH]c(C)c3c(=N)n2-c2ccc(C)cc2)c1 | 0 | 57*
CCOc1ccccc1Oc1c(C)oc2cc(OCC(=O)c3ccc(OC)cc3)ccc2c1=O | -6 | 8
SMILES | Pf apPOL block | mHTT-CaM PPI inh
COc1cccc(C(=O)N2CCC(CCOc3ccccc3)CC2)c1 | -3 | 1
CCSc1ccccc1C(=O)Oc1coc(CSc2nccn2C)cc1=O | 0 | 3
CN(C(=O)c1ccc2c(c1)N(S(C)(=O)=O)CC2)c1cccc(C(F)(F)F)c1 | 3 | 5
C=CCc1c(C)nc2nc(SCC(=O)Nc3ccc(C)c(C)c3)nn2c1C | -4 | 53*
O=C(Cc1csc(NC(=O)c2cnccn2)n1)Nc1ccc(-n2cccn2)cc1 | -6 | 97*
O=C(Nc1c(Cl)c(Cl)c(O)c(Cl)c1Cl)c1ccccc1 | -10 | 85*
O=C(Cn1c(C(F)(F)F)nc2ccccc21)N1CCCc2ccccc21 | -3 | 3
CC1(C)CC(=O)C2=C(C1)OC(N)=C(C#N)C2c1ccc(-c2ccccc2)o1 (stereo not drawn) | -2 | 0
O=[N+]([O-])c1cc(C=Nc2ccc3nc(-c4ccccc4)[nH]c3c2)c(O)c([N+](=O)[O-])c1 | -4 | 19
Cc1ccnc(Nc2nc(-c3ccc(O)c(O)c3)cs2)c1 | 0 | 92*
O=C(Cc1ccc2c(c1)OCO2)N(CC1CCCO1)c1nc2c(F)cc(F)cc2s1 (stereo not drawn) | 0 | 1
O=C(c1ccc(OCC2CCCN(C(=O)C3CCCCC3)C2)cc1)N1CCCCC1 (stereo not drawn) | -5 | 16
Brc1ccc2ncnc(N3CCCC3)c2c1 | -2 | -2
Cn1c2ccccc2c2c(C(=O)N3CCCCCC3)cn(C3CCCC3)c(=O)c21 | -7 | 0
O=C(Cn1cnc2sc3c(c2c1=O)CCCC3)NCc1ccco1 | -3 | 10
O=C(Nc1ccccc1F)C1Oc2ccccc2NC1=O (stereo not drawn) | 0 | -6
Cc1cc2c(cc(C(=O)N3CCN(C)CC3)n2Cc2cccc(F)c2)s1 | -2 | 56*
CN(CC(O)COCC12CC3CC(CC(C3)C1)C2)C1CCCCC1 (stereo not drawn) | 1 | -2
COc1ccc(N=c2oc3c(C)ncc(CO)c3cc2C(=O)Nc2ccccc2C)cc1Cl | -4 | 3
CSc1nnc2c(n1)OC(c1ccc(Br)cc1)N(C(C)=O)c1ccccc1-2 (stereo not drawn) | -6 | 75*
CCCN1C(=O)C(=O)c2cc(Br)ccc21 | -68 | 25
COc1ccc(C2C3=C(CCCC3=O)Nc3nc(-c4ccc(N(C)C)cc4)nn32)cc1OC (stereo not drawn) | 2 | 80*
CCN1CCN(c2nc(-c3cccc(C)c3)nnc2C)CC1 | 0 | -2
Cc1ccc(F)c(NC(=O)Nc2ccc(Cl)cc2)c1 | -5 | -7
COc1ccc(C2=CC(c3cccc(OC)c3OC)n3ncnc3N2)cc1 (stereo not drawn) | -6 | -2
SMILES | Pf apPOL block | mHTT-CaM PPI inh
CCC1Oc2ccccc2C2CC(c3cccs3)=NN12 (stereo not drawn) | 3 | 75*
O=[N+]([O-])c1cccc(C(Nc2ccccn2)c2ccc3cccnc3c2O)c1 (stereo not drawn) | -3 | 100*
CCCNC(=O)C1CN(C(=O)c2ccccc2C)CC1c1ccccc1 (stereo not drawn) | -1 | 0
COc1cc(OC)c(CNc2ccc3c(c2)CCC3)cc1Br | 1 | 85*
Cc1nc(NCCNS(=O)(=O)Cc2ccccc2)cc(-n2ccnc2C)n1 | -2 | -4
CCCCN(C)S(=O)(=O)c1ccc(C(=O)Nc2nc3c(s2)Cc2ccccc2-3)cc1 | -2 | -6
COc1cccc(-c2cn3c(n2)N(C(=O)Cc2cccs2)CCC3)c1 | -4 | 82*
CC(NC(=O)c1cc2c(=O)n3ccccc3nc2n(Cc2cccnc2)c1=N)c1ccccc1 (stereo not drawn) | -1 | 1
O=C(CCS(=O)(=O)c1ccc(Cl)cc1)Nc1nnc(Cc2ccc3c(c2)OCO3)o1 | 8 | 4
Cc1ccnc(NS(=O)(=O)c2ccc(NC(=O)c3ccc(Cl)c([N+](=O)[O-])c3)cc2)n1 | -5 | 3
CCN(CC)S(=O)(=O)c1ccc(-c2csc(=Nc3cccc(C)c3)n2CCCO)cc1 | 0 | 64*
CN(C)c1ccc(C(=O)N2CCCC(c3ccnc(Nc4ccccc4F)n3)C2)cc1 (stereo not drawn) | -3 | 60*
COCCn1c(CC2CCN(C(=O)Cc3ccc(Cl)cc3)C2)nc2cccnc21 (stereo not drawn) | 4 | 15
O=C(COc1ccccc1[N+](=O)[O-])NCc1ccccc1 | 13 | 0
COc1ccccc1CNc1ccc2c(c1)CCC2 | 5 | 79*
Cc1ccc(CC(=O)N2CCC(c3nc(C(=O)N(C)C)c(C)o3)CC2)cc1 | 13 | 5
COc1ccc(/C=C(\C#N)c2nc3ccc(C)cc3[nH]2)cc1 | -14 | 4
COc1ccc(OC)c(NC(=O)c2c(NCc3ccccn3)sc3c2CCCC3)c1 | -18 | 59*
O=C(Cn1ccc2ccccc21)NC1CC(O)C(CO)C1 (stereo not drawn) | -1 | 2
O=C(OCc1cc(-c2ccc3c(c2)OCCO3)on1)c1cc(-c2ccco2)n[nH]1 | 67* | 69*
CCOc1ccc(CCNC(=O)Cn2nnc(-c3ccc(OC)cc3)n2)cc1OCC | -5 | 76*
COc1ccccc1/C=C1\C(=O)Nc2ccc(F)cc21 | 2 | 30
CCCC(=O)NC(c1cccs1)c1cc(Cl)c2cccnc2c1O (stereo not drawn) | -5 | 100*

From PubChem
